From PubChem BioAssay
Rows were chosen to be rich in hits. Some 7% of all compounds tested hit in one or more screens of this group.
DRD3 agonist: qHTS of D3 Dopamine Receptor Agonist: qHTS; D3R DiscoveRx beta-arrestin cells, luminescence, 90 min; max activation, %; actives 0.58% (n = 410,000); in the data active = max activation above about 30%
Target sequence (P35462 whole entry, looked up): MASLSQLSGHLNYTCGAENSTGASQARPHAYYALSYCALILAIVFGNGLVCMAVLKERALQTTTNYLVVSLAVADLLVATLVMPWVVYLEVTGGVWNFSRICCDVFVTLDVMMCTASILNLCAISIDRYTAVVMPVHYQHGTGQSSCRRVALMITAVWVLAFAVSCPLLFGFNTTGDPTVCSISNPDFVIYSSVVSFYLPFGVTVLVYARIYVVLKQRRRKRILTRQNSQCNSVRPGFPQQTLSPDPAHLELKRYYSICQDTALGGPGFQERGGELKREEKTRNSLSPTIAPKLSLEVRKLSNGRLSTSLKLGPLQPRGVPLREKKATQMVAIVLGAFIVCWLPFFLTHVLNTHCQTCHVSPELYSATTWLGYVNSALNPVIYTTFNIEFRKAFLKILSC
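Agonist mode: compounds and dopamine controls were applied to plated cells for 90 min at 37 degrees C after an overnight attachment at 1500 cells/well. Luminescent read-out followed 30 - 60 minutes at room temperature with DiscoveRx detection reagent.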
ATXN2 expr inh: Primary qHTS for Inhibitors of ATXN expression. HEK-293 ATXN2-luciferase reporter, luminescence, 24 h. Potency, µM (highest dose often 57 µM), hits mostly inhibitors. actives 0.72% (n = 360,000). AID 1745845, 2022; note: nearly all actives have a fitted effect of over 55% in size
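qHTS (up to 57 uM final) was run with 24 h compound exposure of reporter cells at 37 °C. Each well was multiplexed: SteadyGlo luminescence measured ATXN2-luciferase expression after a fluorogenic Gly-Phe-AFC viability readout (25 uM final).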
IL-1B inflam inh: qHTS for Inhibitors of Inflammasome Signaling: IL-1-beta AlphaLISA Primary Screen. actives 4.7% (n = 360,000). THP-1 LPS/ATP IL-1B secretion, AlphaLISA, 16 h; hits give low values. activity change, % at 57.5 µM. AID 743279, 2014; in the data active = activity change below about -50%; inconclusive = mostly about -30% to -49%
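THP-1 cells pretreated 1 hr with compounds (up to 57.5 uM final), then stimulated with LPS (250 ng/mL final) plus ATP (1.25 mM final); secreted IL-1B measured by AlphaLISA after 16 hr, decreased signal indicating inhibition.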
S2 tox: Viability Counterscreen for Primary qHTS for Inhibitors of ATXN expression. actives 0.49% (n = 400,000). S2 cells (HEK-293 line with an ATXN2-luciferase reporter) viability, CellTiter-Fluor protease fluorescence, 24 h. Potency, µM (doses to about 56.7 µM), most hits filed as cytotoxic; note: nearly all actives have a fitted effect of over 40% in size
DRD3 antagonist: qHTS of D3 Dopamine Receptor Antagonist: qHTS | D3R cells, DiscoveRx beta-arrestin luminescence, antagonist mode; hits give low values | max response, negative = inhibition, % | actives 2.5% (n = 360,000); in the data active = max response below about -50%; inconclusive = no clear call, values can overlap the other calls
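Cells plated overnight at 1500 cells/well, then exposed to library compounds with dopamine controls for 90 minutes at 37 degrees C. DiscoveRx reagent added for 30–60 minutes at room temperature; luminescence read, quantitative HTS format.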
Integrin act MD: qHTS for Activators of Integrin-Mediated Alleviation for Muscular Dystrophy; Potency, µM (titrated, usually from 38.3 µM), usual class: activators; actives 0.064% (n = 350,000); AID 624291, 2012; alpha7betagal myoblasts, beta-gal FDG fluorescence, 48 h; note: nearly all actives have a fitted effect of over 60% in size
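Alpha7betagal+/- myoblasts (passage 13) were plated 16-24 hr, then exposed to compounds (1:260 dilution of DMSO stock) for 48 hours at 37C. After MPER lysis, β-galactosidase reporter activity was read as FDG fluorescence (ex 480/em 540) after 30 minutes.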
Large screens that a line does not name were inactive. Unless noted, calls come from the whole dose curve; as a rule, active = well fitted curve in the direction sought with a large enough effect; inconclusive = small, poorly fitted or top-dose-only effect, or another doubt; inactive = no such curve, though single readings can be large; an effect the other way counts as inactive or inconclusive.

CCc1ccc(S(=O)(=O)N(C(=O)c2ccncc2)c2ccc(OC(=O)c3ccncc3)cc2)cc1	IL-1B inflam inh -61
COC(=O)c1ccccc1NC(=O)CNc1cc(OC)c(OC)cc1C	S2 tox inconclusive (no result: ATXN2 expr inh)
CCOc1ccc(CCN2C(=S)N([C@@H](Cc3ccccc3)CN3CCCC3CN3C(=S)NC[C@@H]3Cc3ccccc3)C[C@@H]2Cc2ccc(O)cc2)cc1 (some centres undefined)	S2 tox inconclusive (no result: Integrin act MD)
COC(=O)c1ccc(NC(=O)c2ccc(NC(=O)C3CCCO3)cc2)cc1 (centres undefined)	IL-1B inflam inh inconclusive, S2 tox inconclusive (no result: ATXN2 expr inh)
CC(C)C1C(=O)N(Cc2cn(CCC3OCCCO3)nn2)CCS(=O)(=O)N1Cc1ccc(-c2ccc(Cl)cc2)cc1 (centres undefined)	S2 tox inconclusive
C=CCCC(=O)N1CCCC(Cc2cccc(Cl)c2)(C(=O)OCC)C1 (centres undefined)	IL-1B inflam inh -56
COc1ccc(-c2cc(=O)c3cc(F)ccc3[nH]2)cc1	none
COc1ccc(C(=O)NNC(=O)c2ccc3ccccc3n2)cc1	ATXN2 expr inh 20µM, IL-1B inflam inh -98 (no result: S2 tox)
c1coc(-c2ccnc(-c3ccncc3)n2)c1	none
Cc1ccc(S(=O)(=O)N(C)c2ccc(C(=O)NCC3CCCO3)cc2)cc1 (centres undefined)	none
Cc1ccc(CSc2nnc(NC(=O)C3=COCCO3)s2)cc1	none
Cc1ccc(-c2ccc(CN3C(CC(C)C)C(=O)N(Cc4cn(CCC5OCCCO5)nn4)CCS3(=O)=O)cc2)cc1 (centres undefined)	ATXN2 expr inh 28µM (no result: S2 tox)
Cc1ccc(S(=O)(=O)N(C)c2ccc3c(c2)C(=O)c2ccccc2-3)cc1	none (no result: Integrin act MD)
COC(=O)c1c(-c2ccc(OC)cc2)sc2cc(OC)c(OC)cc12	none
C#Cc1ccc([C@H]2C=C(C(=O)OCC=C)O[C@@H](OCC)[C@@H]2CCCO)cc1	DRD3 agonist 62.3, S2 tox inconclusive
Cc1cc(NCCCO)n2nc(-c3cccs3)cc2n1	none (no result: IL-1B inflam inh)
COc1cccc(CN(CC(=O)NC2CCCC2)C(=O)CCC(=O)Nc2cc(C)on2)c1	none
CCC1CCCCN1S(=O)(=O)c1ccc(C(=O)Nc2nnc(-c3ccccc3Cl)o2)cc1 (centres undefined)	ATXN2 expr inh inconclusive, S2 tox inconclusive, DRD3 antagonist -86
O=C(c1n[nH]c(=O)c2ccccc12)N1CCN(Cc2ccc3c(c2)OCO3)CC1	none
Cc1cc(C)nc(SCCCNCc2ccc(Br)cc2)n1	S2 tox inconclusive, DRD3 antagonist -95 (no result: ATXN2 expr inh)
Cc1ccc(C(C)(C)C)cc1S(=O)(=O)N1CC(=O)Nc2ccccc21	IL-1B inflam inh -100 (no result: S2 tox)
Oc1[nH]c2ccccc2c1N=Nc1ccccc1Cl	none
O=C(c1cccc(C(=O)N2CCC(O)(c3ccccc3)CC2)c1)N1CCC(O)(c2ccccc2)CC1	S2 tox inconclusive
O=C(O)c1ccccc1Nc1cc(Cl)c2nonc2c1[N+](=O)[O-]	none
CC(=O)c1ccc(Nc2cc(C)nc3c(C)cc(C)cc23)cc1	ATXN2 expr inh inconclusive, IL-1B inflam inh -95 (no result: S2 tox)
COc1cccc(-c2csc(N3CCN(C(=S)Nc4ccc(Cl)cc4)CC3)n2)c1	IL-1B inflam inh -82
CCOC(=O)c1[nH]cnc1C(=O)NC1CCN(C(=O)OC(C)(C)C)CC1	DRD3 agonist 34
Cc1cc(C)c(NC(=O)CN2C(=O)NC3(CCCCC3)C2=O)c(C)c1	none
CCc1ccc(-c2cn(-c3nc(C)cc(C)n3)c(=N)o2)cc1	ATXN2 expr inh inconclusive, IL-1B inflam inh -59.3, S2 tox inconclusive
Cc1ccc(NC(=O)c2ccccc2NS(=O)(=O)c2ccc(Cl)s2)cc1	ATXN2 expr inh inconclusive
COc1cccc2c(Nc3ccccc3C)cc(C)nc12	IL-1B inflam inh -101
COc1ccc(OCCNC(=O)CSc2ccc(C(F)(F)F)cc2[N+](=O)[O-])cc1	none
Cc1ccc(NC(=O)c2cccs2)cc1NC(=O)c1ccc(F)cc1	IL-1B inflam inh -60, S2 tox inconclusive
CCCCOc1ccc(CN(CCO)CCO)cc1[N+](=O)[O-]	none
Cc1ccc(Cl)cc1NC(=O)C[n+]1ccc(Cc2ccc([N+](=O)[O-])cc2)cc1	IL-1B inflam inh -82
COc1ccc(CNc2cc(C)nc3ccc(OC)cc23)cc1	ATXN2 expr inh inconclusive, IL-1B inflam inh -92.9 (no result: S2 tox)
CS(=O)(=O)c1nc([N+](=O)[O-])nn1CCCc1ccccc1	ATXN2 expr inh inconclusive, IL-1B inflam inh -102.7 (no result: S2 tox)
CCCN1C2CCCC1CC(NC(=O)c1ccc(OC)cc1)C2 (centres undefined)	none
Cc1ccc(C(=O)Nc2nc(-c3ccccc3)c(-c3ccccc3)o2)cc1	DRD3 antagonist -85
COc1cccc(/C=C/c2onc(C)c2S(=O)(=O)N2CCC(C(=O)NC3CCCCCC3)CC2)c1	none
COc1ccc(C2C(C(=O)Nc3cccc(C)n3)CCC(=O)N2c2ccc(OC)cc2)cc1 (centres undefined)	S2 tox inconclusive
NC(=O)CSc1nnc(-c2ccccc2F)n1C1CC1	none
Cc1ccc(S(=O)(=O)/N=C2\C=C(Nc3cccc(C(=O)O)c3)C(=O)c3ccccc32)c(C)c1	ATXN2 expr inh 32µM, IL-1B inflam inh -104, DRD3 antagonist -71 (no result: S2 tox)
CN=C(Nc1ccccc1)SC1CC(=O)N(c2cccc(OC)c2)C1=O (centres undefined)	none
O=C(CCN1CCCCCC1)c1ccccc1	none
NC(=O)COc1ccc(C(=O)/C=C2/C(=O)Nc3ccccc32)cc1	IL-1B inflam inh -100.5
Cc1cc(Nc2ccc3c(c2)OCCO3)c2cc(Cl)ccc2n1	ATXN2 expr inh inconclusive, IL-1B inflam inh -115.7
